Screens as filed in PubChem BioAssay.
Rows were chosen to be rich in hits. Some 1.8% of all compounds tested hit in one or more screens of this group.
PrPC TRFRET = cell surface PrPC inhibition, primary TR-FRET screen; P04156; TR-FRET read-out; inhibition, % at 13.8 µM; hit rate 0.43% among 370,000; AID 720596; in the data active means inhibition above about 24%
CCHFV vOTU inh = blocks the CCHF virus ovarian tumor domain protease. CCHFV vOTU protease, Pep-AMC fluorescence. inhibition, % at 11.5 µM. hit rate 0.55% among 370,000; in the data active means inhibition above about 30%
DUSP3 inh = blocks human VHR1 dual specificity phosphatase | P51452 | recombinant VHR phosphatase, pNPP absorbance | inhibition, % at 13.3 µM | hit rate 0.52% among 290,000 | AID 1654; in the data active means inhibition above about 50%
Vc quorum ag = inducers of Vibrio cholerae quorum light production without autoinducers. V. cholerae BH1578 lux reporter, luminescence, 6 h. activation, % at 18.7 µM. hit rate 0.16% among 350,000. AID 588436; in the data active means activation mostly above about 9.7%, no sharp cut-off
Yp Topo-I inh = Y. pestis Topo-I inhibition via cleavage products | Y. pestis Topo-I cleavage product accumulation, plate reader | activity, % at 10 µM | hit rate 0.064% among 360,000 | AID 504884; in the data active means activity above about 50%, passing the limit was not always enough
MazF activator = increases E. coli MazEF RNase cleavage of RNA | P0AE70 | FAM/BHQ RNA-DNA oligo cleavage fluorescence, 5 h | activation, % at 20 µM | hit rate 0.32% among 350,000 | AID 504720; in the data active means activation above about 50%
PrPC TRFRET cf = confirmation of inhibitors of cell surface human prion protein; shares compounds with PrPC TRFRET; cell surface PrPC level, TR-FRET; inhibition, % at 13.8 µM; hit rate 65% among 1,500; in the data active means inhibition above about 25%
LD9 cytotox = counter-screen for PrPc inhibitors: cytotoxicity in LD9 cells. shares compounds with PrPC TRFRET. luminescence viability. inhibition, % at 13.8 µM. hit rate 29% among 1,500. AID 743201; in the data active means inhibition above about 9.5%
Hits are given with their value; - = inactive; . = no result given; ! = not active in a repeat.

SMILES	PrPC TRFRET	CCHFV vOTU inh	DUSP3 inh	Vc quorum ag	Yp Topo-I inh	MazF activator	PrPC TRFRET cf	LD9 cytotox
O=C(Nc1ccc([N+](=O)[O-])cc1)Nn1cnnc1	36.6	-	-	-	-	-	-	-
NC(=O)C1=C[C@@H](c2coc3ccccc3c2=O)C[C@@H](OCCCCO)O1	27	-	-	-	-	-	32	-
CNc1ncc(C(=O)c2ccc(Br)cc2)s1	26	-	-	-	-	-	46	-
CCc1ccc(NC(=O)C(C)Sc2nc(-c3ccco3)c(C#N)c(=O)[nH]2)cc1 (centres undefined)	27.9	-	-	-	-	-	-	-
Nc1ccn([C@@H]2O[C@H](CO)[C@@H](O)[C@@H]2O)c(=O)n1	-	-	-	-	-	-	.	.
Cn1nnnc1SCc1nc2scc(-c3ccc(Cl)cc3)c2c(=O)[nH]1	32	-	-	-	-	-	26	-
Cc1cc2ccccc2n1CCNC(=O)C(C)(C)C	39	-	-	-	-	-	-	-
CC1CCc2sc(C(=O)Nc3ccc(C(N)=O)cc3)cc2C1 (centres undefined)	70	-	-	-	-	-	44	-
COC(=O)[C@H](C(C)C)N1CCc2nnn(CC3CCCCC3)c2-c2cc(F)ccc2S1(=O)=O	-	-	.	.	.	.	.	.
CC(C)c1ccc(-n2c(-c3ccccc3)c[n+]3c2CCc2ccccc2-3)cc1	40.7	-	-	-	-	-	49.6	37.4
COc1ccc(CNC(=O)CC(C)S(=O)(=O)c2ccc3c(c2)NC(=O)CO3)cc1 (centres undefined)	-	-	-	-	-	-	.	.
COc1ccc(C2Nc3cccc4cccc(c34)N2)cc1	-	-	-	-	-	-	.	.
CO[C@H]([C@H](C)/C=C/N(C)C=O)[C@@H](C)C(=O)CC[C@H](C)[C@H](O)[C@H](C)[C@H]1OC(=O)/C=C/C(C)=C/[C@H](O)[C@H](OC)C[C@@H]2C=CC[C@@H](C[C@H](OC)[C@@H](CO)[C@@H](OC)C[C@@H](OC)[C@@H]1C)O2	37	.	.	.	.	.	32	23
COc1ccc(Cl)cc1N/C(N)=N/c1nc(C)cc(=O)[nH]1	32.3	-	-	-	-	-	-	-
CCC(C)C(NC(=O)CCCNC(=O)CCC(=O)OC1O[C@H]2OC3(C)CC[C@H]4[C@H](C)CCC(C1C)C24OO3)C(=O)O (some centres undefined)	27.8	-	-	-	-	.	31.0	22.1
COc1cc2cc(Br)cc(Br)c2nc1C	63	-	-	-	-	-	89	-
O=C(N=C1SC2CS(=O)(=O)CC2N1c1ccc(Br)cc1F)C1CC1 (centres undefined)	-	-	-	-	-	-	.	.
COc1ccc(CC2NCC(O)C2OC(C)=O)cc1 (centres undefined)	94	-	.	-	-	-	99	51
CC(=O)CC[C@@H]1CC[C@]2(CCCN(C(=O)C3CCCCC3)C2)O1	-	-	.	.	.	.	.	.
N#C/C(=C(/O)C(Cl)c1ccccc1)c1nc2ccccc2s1 (centres undefined)	43	-	-	.	-	-	38	-
COc1ccc(CCNC(=O)c2cc(-c3ccccn3)nc3c(Cl)cccc23)cc1OC	-	-	-	-	-	-	.	.
S=c1nc[nH]c2c1cnn2-c1ccccc1	36.3	-	-	-	-	-	43.2	-
Cc1cc2oc(=O)cc(CN3CCCC3)c2cc1Cl	-	-	.	.	.	.	.	.
O=C(Sc1cccc2cccnc12)c1ccccc1Br	30.3	-	-	-	-	.	-	83.0
CN1C2CCC1/C(=C\c1ccc(F)cc1)C(=O)/C2=C/c1ccc(F)cc1	-	-	-	-	-	-	.	.
SMILES	PrPC TRFRET	CCHFV vOTU inh	DUSP3 inh	Vc quorum ag	Yp Topo-I inh	MazF activator	PrPC TRFRET cf	LD9 cytotox
N#C/C(=C(/O)c1cccc(F)c1)c1nc2ccccc2s1	-	-	-	-	-	-	.	.
O=C(Nc1ccc(Br)c2ccccc12)c1ccc2ccccc2c1O	35	-	-	-	-	-	64	21
CCOc1ccccc1C(=O)Nc1ccc2nc(C)[nH]c(=O)c2c1	26	-	.	.	.	.	-	-
Cc1ccc(Nc2ncnc3c2oc2ccccc23)cc1	-	-	-	-	-	-	.	.
O=C(O/C(=C/c1ccccc1)C(F)(F)F)c1ccccc1	-	-	.	-	-	-	.	.
Nc1ncnc2c1cnn2-c1ccccc1	-	-	-	-	-	-	.	.
CCCCCCSc1ccc(-c2nc3ccc(Cl)cn3c2NCCCC)cc1OC	33.4!	-	.	-	-	-	-	-
COc1ccc2cc(/C=C/C(=O)c3ccco3)c(Cl)nc2c1	.	.	-	.	.	.	.	.
COc1ccccc1CNC(=O)c1cc(-c2ccncc2)nc2c(Cl)cccc12	-	-	-	-	-	-	.	.
CC(C)CC(=O)Nc1cc2c3c(c1)CCN3C(=O)CC2	-	-	-	-	-	-	.	.
COc1ccccc1Oc1ccc2c(c1)C(=O)N(CC1CCCO1)C2=O (centres undefined)	47.0	-	-	-	-	-	-	-
COC(=O)[C@]12C[C@H](CC(=O)N3CCSCC3)C(=O)N(Cc3cccc4ccccc34)C1=C[C@H](C(C)C)O[C@@H]2C1CC1	-	-	.	.	.	.	.	.
CC(C)Sc1nc(N)nc(-c2cccs2)c1C#N	30	-	-	-	-	-	41	-
